# Test results published in PubChem BioAssay AID720709 (National Center for Advancing Translational Sciences (NCATS), 2013).
# Screen size: about 360,000 compounds; about 520 (0.14%) were called active. Not shown: some 3% with an inconclusive outcome. The full list was thinned out, with actives kept by preference. A number with no mark means an inactive call. The call rests on the fitted dose curve; in most records, active means well fitted inhibition curve with a large enough effect; inconclusive means small, poorly fitted or top-dose-only effect; inactive means no such curve, though single readings can be large or run the other way.
# Molecular target: Rap guanine nucleotide exchange factor 3 (Homo sapiens) (UniProt O95398)
# Experiment: qHTS for Antagonist of cAMP-regulated guanine nucleotide exchange factor 3 (EPAC1): primary screen; further: nearly all actives have a fitted effect of over 50% in size
# Conditions: EPAC1 GEF assay, Rap1b-BODIPY-GDP exchange fluorescence; series mostly up to 115 µM; activity change, negative = inhibition: at the top concentration
# Source text: In multi-cellular eukaryotic organisms, the effects of cAMP are transduced by two ubiquitously-expressed intracellular cAMP receptors, the classic protein kinase A/cAMP-dependent protein kinase (PKA/cAPK) and the more recently discovered exchange protein directly activated by cAMP/cAMP-regulated guanine nucleotide exchange factor (EPAC/cAMP-GEF). Both PKA and EPAC are ubiquitously expressed in all tissues, and an increase in intracellular cAMP levels will lead to the activation of both PKA and EPAC. Therefore, careful dissections of the individual role and relative contribution of EPAC and PKA within the overall cAMP signaling in various model systems are critical for further elucidating the mechanism of cAMP signaling. To date no EPAC-specific antagonists and agonist, as well as isoform-specific agonists have been reported, and developing EPAC-specific pharmacological probes to determine the physiological functions that EPAC play in the overall cAMP-mediated signaling remains a major challenge within the research field. Furthermore, identified regulators of EPAC may lead to new mechanism-based therapeutic strategies specifically targeting the EPAC / cAMP-signaling components as EPAC has been implicated to play important roles in major human pathological conditions such as diabetes, heart disease, and cancer. This qHTS will be used to screen the Molecular Libraries Small Molecule Repository (MLSMR) as a concentration-titration series using the NCGC unique quantitative screening (qHTS) platform to find inhibitors for EPAC1. In addition, this assay will also be used as a counterscreen for the EPAC2 qHTS. This fluorescent based assay is developed and validated for EPAC1 that measures exchange using EPAC effector Rap1 complex with BODIPY-GDP, a GDP analog with a tethered fluorophores. Inhibitors are identified by monitoring the change in fluorescence signal as the exchanged free BODIPY-GDP has a reduced fluorescence compared to Rap1-bound BODIPY-GDP. Decrease in signal (inhibition) is the desired outcome for the EPAC1 antagonist while no activity in this assay is desired for the EPAC2 antagonist counterscreen. de Rooij, J., Zwartkruis, F. J., Verheijen, M. H., Cool, R. H., Nijman, S. M., Wittinghofer, A., and Bos, J.L. (1998) Nature 396, 474-477 [2] Kawasaki, H., Springett, G. M., Mochizuki, N., Toki, S., Nakaya, M., Matsuda, M., Housman, D. E., and Graybiel, A. M. (1998) Science 282, 2275-2279 NIH Chemical Genomics Center [NCGC] NIH Molecular Libraries Probe Centers Network [MLPCN] MLPCN Grant: NS066510 Assay Submitter (PI): Xiaodong Cheng, The University of Texas, Medical Branch
# Briefly, three uL of reagents (100 nM EPAC1, 250 nM RAP1B-BODIPY-GDP, 50 uM GDP) were dispensed into a 1536-well Greiner black solid-bottom medium binding assay plate. Controls and test compounds (23 nL) were transferred to the plate via a Kalypsys pin tool equipped with a 1536-pin array. The plates were centrifuged at 1,000 rpm for 15 seconds followed by 5 minute incubation at room temperature. The assay plates were read at 5 minute intervals for 30 minutes in the ViewLux plate reader using 480nm excitation and 540nm emission filters. The results were normalized to the […] positive control ATA and DMSO.
# Potency means the concentration at half of the fitted maximal effect.
# Sequence of Rap guanine nucleotide exchange factor 3 (Homo sapiens) (O95398 whole entry, looked up): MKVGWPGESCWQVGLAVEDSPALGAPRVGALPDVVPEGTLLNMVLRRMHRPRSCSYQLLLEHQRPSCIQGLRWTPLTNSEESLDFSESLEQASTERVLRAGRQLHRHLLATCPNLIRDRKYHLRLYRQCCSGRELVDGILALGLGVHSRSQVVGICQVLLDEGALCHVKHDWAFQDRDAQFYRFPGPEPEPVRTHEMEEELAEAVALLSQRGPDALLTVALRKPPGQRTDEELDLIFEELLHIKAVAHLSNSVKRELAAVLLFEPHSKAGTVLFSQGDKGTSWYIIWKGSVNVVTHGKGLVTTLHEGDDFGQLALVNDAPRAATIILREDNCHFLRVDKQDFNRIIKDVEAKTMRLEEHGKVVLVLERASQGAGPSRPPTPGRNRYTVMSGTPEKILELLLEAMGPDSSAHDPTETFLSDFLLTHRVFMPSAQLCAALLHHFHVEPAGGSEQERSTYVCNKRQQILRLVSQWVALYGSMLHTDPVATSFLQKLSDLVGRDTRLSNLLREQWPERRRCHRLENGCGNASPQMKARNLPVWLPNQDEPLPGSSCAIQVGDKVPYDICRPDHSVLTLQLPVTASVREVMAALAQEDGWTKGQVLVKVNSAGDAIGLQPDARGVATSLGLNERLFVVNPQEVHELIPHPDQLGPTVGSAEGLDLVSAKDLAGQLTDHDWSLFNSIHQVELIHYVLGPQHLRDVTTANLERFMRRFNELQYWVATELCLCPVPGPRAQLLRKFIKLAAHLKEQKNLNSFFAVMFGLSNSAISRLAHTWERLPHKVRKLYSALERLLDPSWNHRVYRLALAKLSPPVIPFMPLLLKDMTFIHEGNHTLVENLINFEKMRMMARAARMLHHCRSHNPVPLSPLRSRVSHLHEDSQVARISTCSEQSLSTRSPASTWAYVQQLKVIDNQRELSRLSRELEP
Compound,"activity change, negative = inhibition [%]",Potency
COC(=O)C[C@H]1C=C[C@@H](NS(=O)(=O)c2ccc(C)cc2)[C@@H](CO)O1,14,
CCCCc1c(-c2ccc(Cl)cc2)ncn1CCc1ccccc1OC,-17.1,
CSCCC(C(=O)NC(C)(C)C)n1c(-c2ccccc2)nc2ccccc21 (stereo not given),5.22,
CCC(c1nnnn1-c1ccc2c(c1)OCCO2)N1CCN(c2ccc(C(F)(F)F)cn2)CC1 (stereo not given),-0.835,
CCCCC(O)C1=C[N+](=O)CC=C1 (stereo not given),14.4,
Nc1nc2c(Br)ccc(Br)c2cc1C(=O)NCCc1ccccc1,-1.34,
CCc1nnc(NS(=O)(=O)c2ccc(NC(=S)NC(=O)c3cccs3)cc2)s1,-18.7,
CC1(C)OC(=O)C2=C(C[C@@H](C3CCCCC3)O[C@@H]2c2ccc(Cl)cc2)O1,-25.4,
CCC(C)CN1C(=O)CSCC1(C)C(=O)NCc1ccccc1 (stereo not given),-4.93,
Cc1ccc(S(=O)(=O)N[C@H](CO)C(C)C)cc1,-3.21,
COc1ccc(C(=O)Nc2cccc(/C=C(/CCC(=O)O)c3nc4ccccc4s3)c2)cc1,,35.5 µM (active)
CC(C)c1ccc2c(c1)c(SC(C)(C)C)c(CC(C)(C)C(=O)O)n2Cc1ccc(Cl)cc1,,25.1 µM (active)
CCCCC[C@H](C)N1C[C@@H](COCc2ccccc2)Oc2cc(N3CCC[C@@H]3CO)ccc2S1(=O)=O,10.1,
CC1Cc2[nH][nH]c(=O)c2C(C2CCCC2)O1 (stereo not given),-1.95,
Nc1[nH]c(C(=O)c2ccccc2)c(-c2ccc(Br)cc2)c1C(=O)NC1CC1,-28.1,
O=C(NCc1ccccc1)C1c2ccccc2OCC(=O)N1CCCN1CCOCC1 (stereo not given),-7.15,
CCC(C(=O)Nc1c(C)cccc1C)n1c(-c2cc(C)cs2)nc2ccccc21 (stereo not given),-5.26,
COc1cccc(CNC(=O)[C@@H]2CCCN2C(=O)[C@@H]2CCCN2C(=O)c2ccccc2)c1,-7.07,
COC(=O)[C@@]12C[C@@H](CC(=O)N3CCCCC3)C(=O)N(Cc3ccc4c(c3)OCO4)C1=CCC(C)(C)C2,5.33,
CCOc1ccc(CC(=O)Nc2ccc(S(=O)(=O)Nc3cc(C)on3)cc2)cc1OCC,4.44,
CCOC(=O)[C@]12CCCC=C1N(CCC1=CCCCC1)C(=O)[C@H](CC(=O)N1CCOCC1)C2,-4.03,
O=C1Nc2ccccc2NC(c2ccc3c(c2)OCO3)=C1N(Cc1ccc(F)cc1)C(=O)c1ccco1,-26.5,
CCC(C(=O)NC(C)(C)C)n1c(-c2ccccc2)nc2ccccc21 (stereo not given),-11.7,

Compound,"activity change, negative = inhibition [%]",Potency
CC(C)c1cc(Cn2c3ccccc3c(=O)n2C(C)Cn2cc(C3CC3)nn2)on1 (stereo not given),-18.3,
O=C(Nc1ccc(S(=O)(=O)Nc2nccs2)cc1)c1cc(=O)[nH]c2ccccc12,-5.17,
COc1ccc(CC(N)c2csc(NC(=O)NC(c3ccccc3)c3ccccc3)n2)cc1 (stereo not given),-11.6,
COc1ccc(C(C#N)=C2C=CC(=NO)c3ccccc32)cc1,-2.56,
Cc1cccc(C)c1-n1nnnc1C1(C)CCC(=O)N1CCOc1ccccc1 (stereo not given),14.7,
CC(C)C1C(=O)N(Cc2cn(CCC3OCCO3)nn2)CCS(=O)(=O)N1Cc1ccc(-c2ccccc2C(F)(F)F)cc1 (stereo not given),-16.9,
CCCCCn1nnnc1-c1nc2cc3ccccc3cc2[nH]c1=O,-10.4,
Oc1cccc2cc(-c3ccncc3)cnc12,3.21,
COc1ccc(C(C(=O)NCc2ccccc2)n2c(=O)c(-c3ccccc3)nc3ccccc32)cc1 (stereo not given),-4.62,
COc1cccc(/C=C(/CC(=O)Nc2ccc(N3CCOCC3)cc2)c2nc3ccccc3s2)c1,0.722,
CC(C)(C)CC(=O)Nc1nc(C(N)Cc2ccc(C(F)(F)F)cc2)cs1 (stereo not given),12.1,
Cc1cccc(C)c1NC(=O)C(c1cccc2ccccc12)n1c(=O)c(-c2ccco2)nc2ccccc21 (stereo not given),-20.9,
O=C(O)CC/C(=C\c1cc2c(cc1Br)OCO2)c1nc2ccccc2s1,-2.3,
Cc1c(CC(=O)N2CCN(C(=O)C3COc4ccccc4O3)CC2)c(=O)oc2c(O)c(O)ccc12 (stereo not given),,100 µM (active)
O=C(NCc1ccccn1)[C@@H]1CCCN1C(=O)[C@@H]1CCCN1C(=O)c1ccccc1,-19.8,
N#Cc1c(-c2ccccc2)nc(SCc2cccc(C(F)(F)F)c2)[nH]c1=O,,70.8 µM (active)
O=C(OC1CC2CC1[C@H]1CCCCN1C2=O)N1CCOCC1 (stereo not given in full),2.08,
COc1cc(OC)cc(C2=Cc3ccccc3C(CC(=O)c3ccco3)N2c2ccc(-c3cnc(OC)nc3)cc2)c1 (stereo not given),-2.98,
COC(=O)[C@@]1(Sc2ccc(C)cc2)CC(=O)N(c2cccc(SC)c2)[C@@H]1c1ccccc1,-16,
CN1CCN(c2ccc3c(c2)OC[C@H](Cc2ccccc2)NS3(=O)=O)CC1,-10.2,
CC(C)OC(=O)CC(=O)CC(O)c1cccc([N+](=O)[O-])c1 (stereo not given),10.8,
CC(C)C[C@H]1CNC(=O)C(=O)N1C[C@H]1CCCN1C[C@H](Cc1ccc(O)cc1)N1C[C@H](CC(C)C)N(CC2CCCCCC2)C(=O)C1=O,-10.1,
